Unmarked numbers belong to inactive results. The rule behind the calls is not given here.
Target: CD276, Q5ZPR3
Sequence (Q5ZPR3 whole entry): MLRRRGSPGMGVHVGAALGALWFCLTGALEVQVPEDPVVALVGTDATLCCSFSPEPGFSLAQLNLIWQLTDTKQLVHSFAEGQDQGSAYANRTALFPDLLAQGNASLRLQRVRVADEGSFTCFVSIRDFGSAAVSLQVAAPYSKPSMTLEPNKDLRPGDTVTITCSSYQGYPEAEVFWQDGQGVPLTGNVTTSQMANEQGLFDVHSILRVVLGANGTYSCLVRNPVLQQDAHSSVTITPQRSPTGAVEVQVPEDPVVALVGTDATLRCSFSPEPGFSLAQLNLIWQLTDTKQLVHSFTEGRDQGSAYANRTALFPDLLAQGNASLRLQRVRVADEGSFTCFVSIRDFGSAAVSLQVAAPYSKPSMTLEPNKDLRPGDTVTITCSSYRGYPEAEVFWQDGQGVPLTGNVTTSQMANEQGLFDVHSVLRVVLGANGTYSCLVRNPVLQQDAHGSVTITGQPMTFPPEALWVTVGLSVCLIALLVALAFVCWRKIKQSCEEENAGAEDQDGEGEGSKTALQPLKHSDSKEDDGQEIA

B1: design_617_b3fadc1d-0db4-4da8-8433-818493aa2ab2_655_dldesign_0_cycle1_af2pred (protein)
chain: AEEEERLRRQAEGLYELTKAVAEYLAKNPAAAEQAKALKEKAEKAFEEGMKEHPAEAIRRLQAVLNEASRAAIAASA
- binding in a display sort: not found

B2: design_617_b3fadc1d-0db4-4da8-8433-818493aa2ab2_636_dldesign_0_cycle1_af2pred (protein)
chain: TATLKEILAKVEKALELLKNASPETLNQALSLLTQAWALANKVDPAVAAAINAAIAALVDGMAKGVEVASKEGSAAAEKAIAAVKAAI
- binding in a display sort: not found

B3: design_617_b3fadc1d-0db4-4da8-8433-818493aa2ab2_49_dldesign_0_cycle1_af2pred (protein)
chain: SKLSEEAKKKAEEYLKKAEEAYKLAKEDPAAGQAKLSEILTKAMEAQTEFYKKDPSNKEALDYLNKTIQTITKYLVEAAKL
- binding in a display sort: not found

B4: design_617_b3fadc1d-0db4-4da8-8433-818493aa2ab2_117_dldesign_0_cycle1_af2pred (protein)
chain: AEKDEEAKKLVEKAKELAEAGLQTAQATGNVALAQAAANMAKALAKEAIRLAEDEKVKEEAKKEAKQAEKALKQAKA
- binding in a display sort: not found

B5: design_616_e8336982-fa4d-4d7c-b06f-9007953e1994_2151_dldesign_0_cycle1_af2pred (protein)
chain: GAAAAAEETAKKVAKYLVKGDAEEAAKEALKGHTKNQAQHIVLRAANLAAKETGKSQSIYAKAAEAIALIEA
- binding in a display sort: not found

B6: design_616_e8336982-fa4d-4d7c-b06f-9007953e1994_2198_dldesign_0_cycle1_af2pred (protein)
chain: MEEERRKKAEELLEKATKELKAMQAQAEALAKAGDIGAATQLVVDAARYGAEVTREAEKIDPEVAEKMAEVTNKIIAAALKALTAYAA
- binding in a display sort: not found

B7: design_617_b3fadc1d-0db4-4da8-8433-818493aa2ab2_588_dldesign_0_cycle1_af2pred (protein)
chain: AAAEAAKLQAERDALIKKALEAIEEASALAKELGNQEALALVHKSLTLIAKSLGADAETGLKLAKEALKAAEAALALLKKA
- binding in a display sort: not found

B8: design_616_e8336982-fa4d-4d7c-b06f-9007953e1994_2365_dldesign_0_cycle1_af2pred (protein)
chain: DVGAATVAAVNATAAAALAAVKEAAKLSPEEAKAATGAALAALADTVGQANKAALAHPEHSAQIVGTGVDALAAVQAAADEAIAKAKA
- binding in a display sort: not found

B9: design_616_e8336982-fa4d-4d7c-b06f-9007953e1994_2287_dldesign_0_cycle1_af2pred (protein)
chain: TPEQLKQAAKQALAAAKALVKNAKQASLEDAKKLAEVAKDLTENAIKAAAKAGPEAEKEAKAKAEEIKKAAEEAIAAKEA
- binding in a display sort: not found

B10: design_617_b3fadc1d-0db4-4da8-8433-818493aa2ab2_797_dldesign_0_cycle1_af2pred (protein)
chain: AEELAEEAKKYIEEARKKVTELYNEAGATELAEEANEKLESAREIVESGREHPELLPAAVAFARSVADAQLRKAESLV
- binding in a display sort: not found

B11: design_617_b3fadc1d-0db4-4da8-8433-818493aa2ab2_977_dldesign_0_cycle1_af2pred (protein)
chain: AQAVQEKAAKALATASEVAEKDQSLVPEATEAMNKASQGVALVVAGNTEEGQKLVEEALKTAEKLKKKLE
- binding in a display sort: not found

B12: design_617_b3fadc1d-0db4-4da8-8433-818493aa2ab2_1433_dldesign_0_cycle1_af2pred (protein)
chain: GVAEQAIRGLARNTVAAIEAGTLTEEGLEKALELIRGIGEAAGPAARAVAEEAIERVREAWERRKRAEAEAAAA
- binding in a display sort: not found

B13: design_617_b3fadc1d-0db4-4da8-8433-818493aa2ab2_1608_dldesign_0_cycle1_af2pred (protein)
chain: SEAERIAKAAKEMIEQQKKAGVEGSPVSAEISAKNMEANAKAHSKAIIAADPKTGKKLAKEVKKYAEEAKKEVEEAAKKKLAA
- binding in a display sort: not found

B14: design_616_e8336982-fa4d-4d7c-b06f-9007953e1994_2162_dldesign_0_cycle1_af2pred (protein)
chain: MLTPEQLQASINAIKAATRKAVEMARAGNEESAEKLLEVARDIAEALLKTDPEAGKEALKIVEEGEEEARKAAEEVRA
- binding in a display sort: binds (active)

B15: design_617_b3fadc1d-0db4-4da8-8433-818493aa2ab2_944_dldesign_0_cycle1_af2pred (protein)
chain: AEAAAIEQLNTAVEIIESAAKAGERFARAAAGLFITLARQYADVVPKETLTALAERATAAAAPVPAVAERLAAALQEVIEA
- binding in a display sort: not found

B16: design_617_b3fadc1d-0db4-4da8-8433-818493aa2ab2_1296_dldesign_0_cycle1_af2pred (protein)
chain: DGEKIQEVLDKAKELYKIAKEIEKKNPEYGKEILKLVQEALSLIAKGNAEEAMKKMEEAEKYAEEVKKKLKEEE
- binding in a display sort: not found

B17: design_616_e8336982-fa4d-4d7c-b06f-9007953e1994_2109_dldesign_0_cycle1_af2pred (protein)
chain: AAAAQAAAADAALAAATSMLEKAKEMAATNPESAKKAATVAVDLANYAIALPAATPEQKAQAQKIKEEAEALIASL
- binding in a display sort: not found

B18: design_617_b3fadc1d-0db4-4da8-8433-818493aa2ab2_1083_dldesign_0_cycle1_af2pred (protein)
chain: GDPEASKEALEYAKKAEELVKKAEELKDNPELAKKLIEEAKKHIHLALAEAGKAYPEVAQKVLTTVEKVLEKIKEL
- binding in a display sort: not found

B19: design_617_b3fadc1d-0db4-4da8-8433-818493aa2ab2_145_dldesign_0_cycle1_af2pred (protein)
chain: LQETADKAIEAANKLAELDPEVGDALKTAAETALAQGNEAQARAVKNMAESAYKYFSAKAEAAKAAAEAAA
- binding in a display sort: not found

B20: design_617_b3fadc1d-0db4-4da8-8433-818493aa2ab2_1384_dldesign_0_cycle1_af2pred (protein)
chain: MEELMEKVKSLGQAAIVAATAAKSAAAAGNTDAARVLLAQARRWLEEAGEAAEKAGEEAKEVYEEVRKVVEAEIAAAEAAIAAA
- binding in a display sort: not found

B21: design_617_b3fadc1d-0db4-4da8-8433-818493aa2ab2_1373_dldesign_0_cycle1_af2pred (protein)
chain: DAALRFAEAQLRRIERLAAEIIALGGPAWAPEAEALVAEAREALELIKTDPGAGMALLIETIERAYALLAEVRAAAA
- binding in a display sort: not found

B22: design_617_b3fadc1d-0db4-4da8-8433-818493aa2ab2_1081_dldesign_0_cycle1_af2pred (protein)
chain: GEEAAKKAQELVEKIKKLAKEIAAGTAEQAAKLLEEALKYAKEAYKLAAKADPETAAKLSAAANEELAKANRAAIALQRA
- binding in a display sort: not found

B23: design_617_b3fadc1d-0db4-4da8-8433-818493aa2ab2_1728_dldesign_0_cycle1_af2pred (protein)
chain: GAALAARHGAAAARGALQGTVEEAAAQLANGLKIAAQLAPADGAAYRAAVLAVIAQASPERAAAILALAG
- binding in a display sort: not found

B24: design_617_b3fadc1d-0db4-4da8-8433-818493aa2ab2_734_dldesign_0_cycle1_af2pred (protein)
chain: MAEEIIREATRVATEAARLAVKYGNEVANKALALAVEAMELAASGENAEEAKKKLEEAKKLLEEAKKIAKEKE
- binding in a display sort: not found

B25: design_616_e8336982-fa4d-4d7c-b06f-9007953e1994_2432_dldesign_0_cycle1_af2pred (protein)
chain: NQTKSLAQGAIAMAEAIAEELRRLGDEESAKKVEEMAKEAKKLIEEGKYEEALKVATEGVAYGAERVAALR
- binding in a display sort: not found

B26: design_617_b3fadc1d-0db4-4da8-8433-818493aa2ab2_1528_dldesign_0_cycle1_af2pred (protein)
chain: AQAVLQAASEAMVEAARVGSRASPEDRARLRALLAATSTAAIAAARGDGQAALDQAAALAAELTAAVEAVKARA
- binding in a display sort: not found

B27: design_617_b3fadc1d-0db4-4da8-8433-818493aa2ab2_1686_dldesign_0_cycle1_af2pred (protein)
chain: MEEYLEEAKRFAESVIELSKLLLEGAPYNPALSAASLAALRKQAKARAEEAAKIDPEAAEALEKAAKTAEEAEKKAKALAA
- binding in a display sort: not found

B28: design_617_b3fadc1d-0db4-4da8-8433-818493aa2ab2_522_dldesign_0_cycle1_af2pred (protein)
chain: ADPAQASQQALNAAKAAIKSAARAAKAGNLEDAKKLAEVAADLIAQASPEQAAEALKVAKEEAAEVPEIAEYMISKAEAALAQAKARA
- binding in a display sort: not found

B29: design_617_b3fadc1d-0db4-4da8-8433-818493aa2ab2_943_dldesign_0_cycle1_af2pred (protein)
chain: AEAAQEAAVADMEKAAAIAKKYAELFPSTADALIKAAEDALAAVKANKETAAETAKAGLKALNATIAAAMRQALADSAA
- binding in a display sort: not found

B30: design_617_b3fadc1d-0db4-4da8-8433-818493aa2ab2_1106_dldesign_0_cycle1_af2pred (protein)
chain: GARARMEASIAQARELAAAAVAQAAAVDPAAAAAAAAALDALLAAAEAALAAGDYDAAAAAINAAVTLAIKWMQAAAAA
- binding in a display sort: not found

B31: design_616_e8336982-fa4d-4d7c-b06f-9007953e1994_2036_dldesign_0_cycle1_af2pred (protein)
chain: GAEELAAEARKAYNEMLELLEKAKETGKTEEYVKKAAEIGRANPIAGQMAMNTVAARDPELAAKLRKAMA
- binding in a display sort: not found

B32: design_617_b3fadc1d-0db4-4da8-8433-818493aa2ab2_820_dldesign_0_cycle1_af2pred (protein)
chain: AEGKALVEQAKALAAQGAAHPQHAAAVAGTLANIGKYLAKLGPEYAKAAADVLNAFAKAVPSVAAQAKAAAAELEKLAKEA
- binding in a display sort: not found

B33: design_617_b3fadc1d-0db4-4da8-8433-818493aa2ab2_1003_dldesign_0_cycle1_af2pred (protein)
chain: KAAALHAIKVAETLLKKAKEFLEKGKEEGPEYYKMAYATAQSAILVAQGAVEVAKKVSKKLYKKAKKLLEEAKKLAEEAKKLAE
- binding in a display sort: not found

B34: design_617_b3fadc1d-0db4-4da8-8433-818493aa2ab2_206_dldesign_0_cycle1_af2pred (protein)
chain: ADALTKKTAEAIYQQVKKRAEELLKKAKEGTPELAKELAKELKKIAEANAKALSSLGPLGEEYAKKVKEYAEKVIKEIEKII
- binding in a display sort: not found

B35: design_617_b3fadc1d-0db4-4da8-8433-818493aa2ab2_836_dldesign_0_cycle1_af2pred (protein)
chain: VTPEEAKKRVEELVEEAIKLAEKADPAEAEKIRKTYETEGPLAAAAVIWAIGNRFAEKPETKEIGERLRELAIEAIRLLLAAAAA
- binding in a display sort: not found

B36: design_616_e8336982-fa4d-4d7c-b06f-9007953e1994_2209_dldesign_0_cycle1_af2pred (protein)
chain: NAEAGKYLEEALKLAAEAQKAAAANPAVAPEVIAQASRLVAEAAKAALAGDTKAAKEYLEKMKELRDAAKAALAAA
- binding in a display sort: not found

B37: design_617_b3fadc1d-0db4-4da8-8433-818493aa2ab2_1042_dldesign_0_cycle1_af2pred (protein)
chain: MSAAEIIREALKLLKEAAKAAATDPAKAKELADKAIALGKENQGAALLLSNTARNLAATATPEEAAFLLEVAERARAVAEAL
- binding in a display sort: not found

B38: design_617_b3fadc1d-0db4-4da8-8433-818493aa2ab2_224_dldesign_0_cycle1_af2pred (protein)
chain: AEAQALLDQAKAYLAQGTALFQSDPSLSSQALQQFGLAYIYASRAAALATAAGDTATADAAKAVQDQALANMQAIAAS
- binding in a display sort: not found
